Most compounds without a hit are left out; they make up all but 6.7% or so of the library.
BoNT A protease = BoNT/A light chain protease inhibitors, primary screen, biochemical, flow cytometry, MLPCN library. Botulinum neurotoxin type A light chain protease (Clostridium botulinum A str. ATCC 3502). multiplex microsphere protease substrate cleavage. inhibition, % at 10 µM. 360,000 compounds, 0.17% hits. AID 588499, 2011
FBA Mtb inh = Mtb FBA enzyme inhibitors, primary screen, biochemical, fluorescence, strain H37Rv; purified M. tuberculosis FBA, fluorescence read-out; inhibition, % at 1 µM; 360,000 compounds, 2.3% hits; in the data active = inhibition above about 27%
Target sequence (P9WQA3 whole entry, looked up): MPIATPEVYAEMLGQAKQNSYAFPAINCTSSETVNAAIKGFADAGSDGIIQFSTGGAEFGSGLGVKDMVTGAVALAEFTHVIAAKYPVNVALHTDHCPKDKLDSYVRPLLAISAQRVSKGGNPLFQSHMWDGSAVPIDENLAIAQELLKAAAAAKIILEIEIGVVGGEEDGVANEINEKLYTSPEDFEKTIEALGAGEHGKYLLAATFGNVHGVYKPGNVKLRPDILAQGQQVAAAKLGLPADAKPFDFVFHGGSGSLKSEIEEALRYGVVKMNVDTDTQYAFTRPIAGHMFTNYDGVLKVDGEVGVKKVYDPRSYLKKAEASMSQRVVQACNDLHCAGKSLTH
BoNT F protease = BoNT/F light chain protease inhibitors, primary screen, biochemical, flow cytometry, MLPCN library | AID 588497, 2011 | inhibition, % at 10 µM | Multiplex microsphere protease cleavage assay | Botulinum neurotoxin type F light chain protease (Clostridium botulinum) | 360,000 compounds, 0.22% hits; in the data active = inhibition above about 35%, passing the limit was not always enough; inconclusive = no clear call, values can overlap the other calls
Anthrax LF inh2 = Bacillus anthracis LF protease inhibitors, primary screen, biochemical, multiplex microsphere, MLPCN library. multiplex microsphere protease cleavage assay. inhibition, % at 10 µM. Lethal factor (Bacillus anthracis), P15917. 360,000 compounds, 0.12% hits
Autofluor counter = flagged as autofluorescent in microsphere protease counterscreen. compound autofluorescence counterscreen, microsphere flow cytometry; hits give high values. fluorescence intensity (concentration not given with the values). 360,000 compounds, 3.1% hits. AID 624483; in the data active = fluorescence intensity above about 16000; inconclusive = no clear call, values can overlap the other calls
GDH-TPI inh = GDH-TPI coupling enzyme inhibitors, primary screen, artefact control for M. tuberculosis FBA inhibitor project, biochemical, absorbance, full deck | GDH-TPI coupled enzyme counterscreen, NADH absorbance | inhibition, % at 4.8 µM | 360,000 compounds, 1.2% hits; in the data active = inhibition above about 30%
A number is an active result; 0 = inactive; ? = inconclusive; - = not tested or not shown; + = active, no number. Rule as the data show it, unless noted: active = inhibition above about 30%; inconclusive = no clear call, values can overlap the other calls; inactive = below that.

SMILES | BoNT A protease | FBA Mtb inh | BoNT F protease | Anthrax LF inh2 | Autofluor counter | GDH-TPI inh
COC(=O)c1ccc(/C=C/c2c(-c3ccc(OC)cc3)oc3ccc(N4CCOCC4)cc23)cc1 | 0 | 0 | 0 | 0 | 0 | 0
CN(C)c1ccc(C=C2C(=O)OC(C)(C(C)(C)C)OC2=O)cc1 (stereo not drawn) | 0 | 0 | 0 | 0 | 0 | 0
CCc1ccc(N2CC(C(=O)OCC(=O)Nc3ccccc3C)CC2=O)cc1 (stereo not drawn) | 0 | 0 | 0 | 0 | 0 | 0
CC(=O)c1ccc(N(C(=O)CS(=O)CC(=O)Nc2ccc(F)cc2)C(C(=O)NC2CCCCC2)c2cccs2)cc1 (stereo not drawn) | 0 | 0 | 0 | 0 | 0 | 0
CCCNS(=O)(=O)c1ccc(OCC(=O)NCCC2=CCCCC2)cc1 | 0 | 0 | 0 | 0 | 25068 | 0
CCOc1ccc(N=C(NC#N)SCC(=O)NC2CC2)cc1 | ? | 0 | 0 | 0 | 23167 | 0
COCCN(C(=O)COC(=O)/C=C/c1ccco1)c1c(N)n(Cc2ccccc2)c(=O)[nH]c1=O | 0 | 0 | 0 | 0 | 0 | 0
COc1ncc(-c2cccc3nccn23)c(OC)n1 | 0 | 0 | 0 | 0 | 0 | 0
Cc1ccc(N2CCN(S(=O)(=O)N(C)C)CC2)cc1C | 0 | 0 | 0 | 0 | 0 | 0
O=S(=O)(Nc1ncccc1O)c1ccc(Cl)cc1 | ? | 0 | 0 | 0 | 23828 | 0
CSc1ccccc1-c1cnc2cccnn12 | 0 | 0 | 0 | 0 | 0 | 0
O=C(O)c1ccc(N/N=C/c2cccc(F)c2)cc1 | 0 | 0 | 0 | 0 | 0 | 36.6
Cc1cc2cc(CNC(=S)NCc3ccccc3)ccc2n1C | 45.3 | 0 | 0 | 0 | 0 | 0
C/C(=N\NC(=O)c1ccc(N2CCCC2=O)cc1)c1ccc(O)cc1O | 0 | 0 | 0 | 0 | 0 | 33
CC1=CC2=C(OC1N(C)C)c1cccc3cccc(c13)C2=O (stereo not drawn) | 0 | 0 | 0 | 0 | 21836 | 0
CSc1nc2ccc(Nc3nc(N4CCOCC4)nc(N4CCOCC4)n3)cc2s1 | 0 | 0 | 0 | 0 | 23477 | 0
Cc1ccc2c(c1)COc1c3ccc(C(=O)NCCO)cc3nn1-2 | 0 | 32 | 0 | 0 | 0 | 0
COc1ccccc1-c1coc2c(CN3CCCCC3C)c(O)ccc2c1=O (stereo not drawn) | 0 | 135 | 0 | 0 | 0 | 0
CN1/C(=C/C(=O)c2cccs2)Sc2ccccc21 | 0 | 0 | 0 | 0 | 20294 | 0
COc1ccccc1CN1CCCCC1c1cccnc1 (stereo not drawn) | 0 | 0 | 0 | 0 | 22672 | 0
CCOC(=O)c1cccc(NC(=O)CN(c2ccc(OC)cc2)S(=O)(=O)c2c(C)noc2C)c1 | 0 | 0 | 0 | 0 | 20239 | 0
O=C(Nc1ccccn1)C(c1ccccc1)c1ccccc1 | 0 | 0 | 0 | 0 | 0 | 0
O=C(c1ccc(F)cc1)N1CCN(C2=NS(=O)(=O)c3ccccc32)CC1 | 0 | 0 | 0 | 0 | 0 | 0
COc1ccc(NC(=S)N/N=C2\CC(C)(C)Oc3ccc(OC)cc32)cc1 | 0 | 0 | 0 | 0 | 0 | 0
CCOc1ccc(C(=O)NCc2ccccn2)cc1 | 0 | 0 | 0 | 0 | 0 | 0
SMILES | BoNT A protease | FBA Mtb inh | BoNT F protease | Anthrax LF inh2 | Autofluor counter | GDH-TPI inh
CCC(C)[C@@H](C(=O)NCC1CCC(C(=O)O)CC1)n1nnc2ccccc2c1=O (stereo partly drawn) | 0 | 0 | 0 | 0 | 0 | 0
CCOC(=O)c1sc2nc(CC(=O)OC)nc(N3CCN(c4ccccn4)CC3)c2c1C | 0 | 0 | 0 | 0 | 0 | 0
CCOc1ccccc1NC(=O)c1cccc2ccccc12 | - | 0 | - | - | - | 0
c1ccc(Cn2c(CNc3nc4ccccc4n3CCN3CCOCC3)nc3ccccc32)cc1 | ? | 0 | 0 | 0 | 23712 | 0
COc1ccc(S(=O)(=O)NC2CCCC2)c(OC)c1 | 0 | 0 | 0 | 0 | 0 | 0
CC1CCc2c(sc(N)c2C(N)=O)C1 (stereo not drawn) | 0 | 0 | 0 | 0 | 17162 | 0
O=C(COc1ccc(Cl)cc1)NCc1n[nH]c(=O)c2ccccc12 | 0 | 0 | 0 | 0 | 0 | 0
Cc1cc2n(n1)C(c1ccccc1)Nc1ccccc1-2 (stereo not drawn) | 0 | 0 | 0 | 0 | 16831 | 0
CCOC(=O)c1sc2nc(C)nc(NCc3ccc(Cl)cc3)c2c1C | 0 | 0 | 0 | 0 | 0 | 0
COc1ccccc1N1CCN(C2CCCN(S(=O)(=O)c3ccccc3)C2)CC1 (stereo not drawn) | 0 | 163 | 0 | 0 | ? | 0
Cc1c(C)c2c(OCC(=O)N[C@@H](Cc3ccccc3)C(=O)O)cc3c(c2oc1=O)CCC(C)(C)O3 | 0 | + | 0 | 0 | 0 | 38
Cc1ccc(OCCCN2C(=O)C(=O)c3cccc(C)c32)cc1 | 0 | 0 | 0 | 0 | 0 | 0
COc1cc(/C=C(\C#N)c2nc3ccc(C)cc3[nH]2)c([N+](=O)[O-])cc1OC | 0 | 0 | 0 | 0 | 0 | 33.0
Cc1cc(/C=C2\C(=O)NN(c3ccccc3)C2=O)c(C)n1-c1ccccc1O | 0 | 0 | 0 | 0 | 0 | 33.8
COCCCNCCOCCSc1ccc(Cl)cc1 | 0 | 0 | 0 | 0 | 0 | 0
O=C(N/N=C/c1ccccc1)c1ccco1 | 0 | 0 | 0 | 0 | 0 | 0
O=C(NCCc1ccccc1)c1ccc(CS(=O)(=O)Cc2ccccc2F)o1 | 0 | 0 | 0 | 0 | 18882 | 0
Cc1ccc(S(=O)(=O)N2CCN(S(=O)(=O)c3ccccc3)C2)cc1 | 0 | 0 | 0 | 0 | 21096 | 0
O=C(c1cc(COc2cccc3cccnc23)on1)N1CCC[C@H]1CO | 0 | 0 | 0 | 0 | 0 | 0
CCc1ccc(-c2nc(CN3CCC(C(=O)NCc4ccccc4OC)CC3)c(C)o2)cc1 | ? | 0 | 0 | 0 | 25156 | 0
Cn1cccc1/C=N/NC(=O)C(O)c1ccccc1 (stereo not drawn) | 0 | 0 | ? | 0 | 0 | 30.6
Cc1oc(-c2cccs2)nc1CS(=O)CC(=O)NCCCOC(C)C (stereo not drawn) | 0 | 0 | 0 | 0 | 0 | 0
CCOC(=O)c1cnc2c(cnn2C)c1NCCC(O)C(F)(F)F (stereo not drawn) | 0 | 0 | 0 | 0 | 21233 | 0
COc1ccccc1NC(=O)Cc1csc(NC(=S)Nc2ccc(C)cc2)n1 | 0 | 0 | 0 | 0 | 16561 | 0
Cc1ccc(N=Cc2c(O)ccc3ccccc23)cc1F | 0 | 0 | 0 | 0 | 0 | 0
CCS(=O)(=O)N1CCN=C1SCc1cccc(F)c1 | 0 | 0 | 0 | 0 | 0 | 0
CCOc1ccc(NC(=O)C2CC=CCC2C(=O)O)cc1 (stereo not drawn) | 0 | 0 | 0 | 0 | 22332 | 0

Screening results as filed in PubChem.
